This passage reports inhibition results from PubChem BioAssay AID2221 (Broad Institute, 2009).

Hit rate of the full screen: of about 290,000 compounds, about 2,200 (0.76%) were called active. What follows is part of a selection rich in actives, with near analogues and random picks from the rest. Unmarked numbers belong to inactive results. No stated cut-off is given here; in the data, active means inhibition above about 30%; inconclusive means no clear call, values can overlap the other calls; inactive means below that.

The target of the test is Protein RecA (Mycobacterium tuberculosis (strain ATCC 25618 / H37Rv)) (UniProt P9WHJ3). As to the kind of experiment: Mtb RecA intein splicing inhibitors, primary screen, biochemical, fluorescence, HTS (AID 2221).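 Further: 0% = vehicle wells and 100% = reference inhibitor control wells.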 Particulars: cell-free RecA intein splicing, stronger effect = higher value, concentration not given here.
Sequence of Protein RecA (Mycobacterium tuberculosis (strain ATCC 25618 / H37Rv)) (P9WHJ3 whole entry, looked up): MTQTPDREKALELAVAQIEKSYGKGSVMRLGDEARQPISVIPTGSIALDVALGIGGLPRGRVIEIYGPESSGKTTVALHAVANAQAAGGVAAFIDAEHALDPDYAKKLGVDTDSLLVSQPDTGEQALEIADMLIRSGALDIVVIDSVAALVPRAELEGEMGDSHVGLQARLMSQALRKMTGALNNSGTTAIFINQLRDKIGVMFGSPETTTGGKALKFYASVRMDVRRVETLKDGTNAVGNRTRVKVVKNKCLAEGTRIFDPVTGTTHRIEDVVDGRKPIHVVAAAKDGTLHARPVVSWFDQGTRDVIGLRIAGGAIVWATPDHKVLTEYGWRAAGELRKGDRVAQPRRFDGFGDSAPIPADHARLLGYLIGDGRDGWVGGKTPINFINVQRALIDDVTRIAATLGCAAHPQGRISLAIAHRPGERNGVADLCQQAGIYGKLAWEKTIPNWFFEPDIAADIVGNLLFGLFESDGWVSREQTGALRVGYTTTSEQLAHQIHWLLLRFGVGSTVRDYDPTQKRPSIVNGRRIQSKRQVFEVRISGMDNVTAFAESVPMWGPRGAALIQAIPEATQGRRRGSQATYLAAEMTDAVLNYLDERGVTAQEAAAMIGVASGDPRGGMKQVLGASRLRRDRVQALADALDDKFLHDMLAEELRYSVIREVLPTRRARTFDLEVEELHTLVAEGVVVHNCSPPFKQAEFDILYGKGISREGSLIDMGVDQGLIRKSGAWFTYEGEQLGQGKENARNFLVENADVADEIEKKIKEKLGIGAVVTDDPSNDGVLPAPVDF
As a reminder, the inhibition is the relative decrease from the control value, in per cent. Consider `Cc1ccc(Nc2ccc(C(N)=O)cc2[N+](=O)[O-])cc1`, for which the inhibition is 2.38%.
In the case of `CCN(C(=O)CSc1nnc(-c2ccc(OC(F)F)cc2)n1N)C1CCS(=O)(=O)C1` (centres undefined), the inhibition is -2.58%.
The result for `Cc1[nH][nH]c(=O)c1C(c1ccc2c(c1)OCO2)c1c(C)[nH][nH]c1=O` reads 97.8% (active).
Consider `N=C1/C(=C/c2cccn2-c2cccc([N+](=O)[O-])c2)C(=O)N=C2SC=CN12`, for which the inhibition is -0.963%.
The result for `Cc1cccc(OCC(=O)NCCNC(=O)c2cccnc2)c1` reads 4.34%; that for `Cc1ccc(C(=O)N/N=C/c2cccc3ccccc23)cn1`, 0.625%; that for `O=[N+]([O-])c1c(NCCO)cc(Sc2nc3ccccc3s2)c2nonc12`, 94.4% (active).
To `C/C(=N\NC(=O)COc1ccc(C)cc1[N+](=O)[O-])c1ccc2c(c1)OCCO2` belongs 1.11%; to `C/C(N)=C(/C#N)C(=O)COC(=O)C1=NN(c2ccccc2)C(=O)CC1`, -0.739%; to `CCCn1nc(C(=O)NNC(=O)CSCC(=O)Nc2cc(C)on2)c2ccccc2c1=O`, 1.67%.
As for `O=S(=O)(Nc1ccc(O)c2ccccc12)c1ccc(OC(F)(F)F)cc1`, the inhibition was 95.2% (active).
To `COc1ccc(C(=O)NCCSc2ccccc2C)cc1` belongs 3.07%; to `CCN(CCNC(=O)C1=C(C)C(=O)OC12CCC(C)CC2)c1ccccc1` (centres undefined), -9.04%; to `COCCCC1CCN(C(=O)C2CCC(=O)N(C3CCCCCC3)C2)CC1` (centres undefined), -0.89%.
To `COc1ccc(NC(=O)C(NC(C)=O)C(=O)NCc2ccccc2Cl)cc1` (centres undefined) belongs -12.2%; to `CCOc1ccc(C2NC(=S)NC3=C2CCc2ccccc23)cc1` (centres undefined), 15%.
The result for `O=C(Nc1ccccc1Cl)/C(Cl)=C(\Cl)S(=O)c1ccccc1` (centres undefined) reads 97% (active); that for `O=C(c1ccc(Cl)cc1)c1cnc(Nc2ccccc2)s1`, -1.16%; that for `COc1ccc(N(CC(=O)NCC2CCCO2)C(=O)CCC(=O)Nc2nccs2)c(OC)c1` (centres undefined), 1.28%.
On to `COc1ccc(-c2cc(C(F)(F)F)nc(S(C)(=O)=O)n2)cc1OC`, for which the inhibition was 42% (active).
As for `N#Cc1c(N)n(CCOC(=O)c2ccc(Cl)cc2)c2nc3ccccc3nc12`, the inhibition was 51.9% (active).
To `COc1cc(C(F)(F)F)nc2c(Br)c(C(C)(C)C)nn12` belongs 0.549%.
To `C=CCn1c(SCC(=O)NCC2CCCO2)nc2sc(C)c(C)c2c1=O` (centres undefined) belongs 0.158%; to `CCC(C)[C@H](NC(=O)N1CCn2c1nc1ccccc12)C(=O)NCc1ccc(OC)cc1` (some centres undefined), 2.07%.
As to `O=C(CCN1C(=O)[C@@H]2Cc3ccccc3CN2C1=O)NCCc1ccccc1`, the inhibition is -9.37%.
The result for `CCc1cccc(C)c1NC(=O)COC(=O)CNC(=O)c1cccs1` reads -3.74%; that for `CCOC(=O)N1CCC(NC(=O)CCc2ccccc2)CC1`, -0.782%.
With `CCSc1ncc(Cl)c(C(=O)Nc2cc(C)ccc2C)n1`, the inhibition is -2.65%.
As to `CCOC(=O)c1ccccc1C(=O)N1CCOCCOCCOCC1`, the inhibition was 0.452%.
The result for `O=C(Nc1ccccc1)c1ccc(NC(=O)c2cccs2)cc1` reads -3.07%; that for `Cc1ccc(SCCSc2ncccn2)cc1`, -1.76%; that for `Cc1ccsc1/C=N/NC(=O)Cc1cc(=O)[nH][nH]1`, 93.6% (active).
Consider `CSc1ncc(Cl)c(C(=O)Nc2cc(C)ccc2C)n1`, for which the inhibition is -0.95%.
To `CN1CCc2nc(SC(C(=O)O)c3ccccc3)c(C#N)c(-c3cccs3)c2C1` (centres undefined) belongs 34.8% (active).
The result for `Cc1ccc(OCc2nc3ccccc3n2C)cc1` reads 1.88%; that for `COC(=O)c1nc(NC(=O)c2ccc(Cl)cc2)n[nH]1`, -2.52%; that for `Cc1ccc(Nc2cc(C)nc3c(C)ccc([N+](=O)[O-])c23)cc1`, 63.3% (active).
The result for `CC(=O)Nc1cccc(NC(=O)CSc2nccn2Cc2ccc(F)cc2)c1` reads -1.4%.
Turning to `Cc1ccc(NC(=O)OCc2cncs2)cc1`, the inhibition is -1.45%.
Turning to `O=C1N[C@H](Cc2ccccc2)C(=O)N[C@H]1Cc1cn(S(=O)(=O)c2ccccc2)c2ccccc12`, the inhibition is 2.29%.
As for `COc1ccc(Nc2ncc(F)c(N3CCOCC3)n2)cc1`, the inhibition was -0.77%.
The result for `O=C(CCCN1C(=O)/C(=C/c2cccs2)SC1=S)Nc1ccc(O)cc1` reads 59% (active).
The result for `COc1ccccc1/C=N\Nc1cc(C)nc(-n2nc(C)cc2C)n1` reads 0.767%; that for `Cc1nnc(NC(=O)C(c2ccccc2)c2ccccc2)s1`, 1.12%; that for `CCCC/C(C)=N/NC(=O)NC1CCCCC1`, -5.59%.
With `Cn1c(SCC(=O)c2ccccc2)ncc(C(=O)Nc2ccc(F)cc2)c1=O`, the inhibition is -0.487%.
As for `CCOC(=O)c1cc(S(=O)(=O)NCCc2ccc(OC)c(OC)c2)cn1C`, the inhibition was -0.521%.
To `COc1ccc(N2CC(C(=O)NCCS(=O)(=O)N3CCN(c4ccccc4)CC3)CC2=O)cc1` (centres undefined) belongs -1.96%.
The result for `COc1ccc2cc1Oc1ccc(cc1)C[C@H]1c3cc(c(OC)cc3CCN1C)Oc1c(O)c(OC)cc3c1[C@H](C2)N(C)CC3` reads -4.49%; that for `O=C(OCC(=O)N(CCc1ccccc1)Cc1ccccc1)c1ccccc1[N+](=O)[O-]`, 18.8%.
For the compound `COc1cccc(/C=N/Nc2cc(C)nc(-c3ccccc3O)n2)c1O`, the inhibition was 38.8% (active).
Turning to `Cc1ccccc1Nc1c([N+](=O)[O-])ccc2nonc12`, the inhibition was -1.72%.
As for `O=C(Nc1n[nH]c(C(F)(F)F)n1)c1cccs1`, the inhibition was 51.9% (active).
Consider `CCOC(=O)c1c(-c2ccc(C)cc2)csc1/N=C(\C)C1=C(O)c2ccccc2C1=O`, for which the inhibition is -0.167%.
In the case of `CN(c1ccccc1)c1ccc([N+](=O)[O-])c2nonc12`, the inhibition was 63.5% (active).
To `CCC(c1nnnn1Cc1ccccc1)N(Cc1cc2cc(OC)ccc2[nH]c1=O)CC1CCCO1` (centres undefined) belongs -10.9%; to `Cc1cc(C(=O)CCl)c(C)n1CC1COc2ccccc2O1` (centres undefined), 40.6% (active); to `COC(=O)c1sc(SC)c(S(=O)(=O)C(C)C)c1N/N=C(\C#N)S(=O)(=O)c1ccccn1`, 3.07%.
For the compound `COc1ccc(NC2=CC(=S)NC(C)(C)C2)cc1`, the inhibition was 1.09%.
In the case of `O=C(NCCCn1ccnc1)c1cc2c(s1)CCCC2`, the inhibition is 1.03%.
The result for `O=C1CC(c2ccccc2)=NN1c1ccc([N+](=O)[O-])cc1` reads 54.9% (active).
To `C[n+]1ccc(C(=O)NCc2ccccc2)cc1` belongs 1.21%.
With `O=S(=O)(c1ccc(-c2ccno2)s1)N1CCCCC1`, the inhibition is 0.0995%.
As to `CC/C(=N\NC(=O)c1c(C)nc2ccccn12)c1ccc(Cl)cc1`, the inhibition is -3.74%.
The result for `COc1ccc(-c2cc(C(=O)Nc3ccccc3O)c3ccccc3n2)cc1` reads -0.565%.
As to `COc1cccc(N2C(=O)CN(Cc3ccccc3)C2=S)c1`, the inhibition was 0.665%.
With `O=C1NC(c2ccc(-c3ccccc3[N+](=O)[O-])o2)C(C(=O)c2ccc(Cl)cc2)C(O)(C(F)(F)F)N1` (centres undefined), the inhibition was 45% (active).
To `O=C(CSc1nc2ccccc2c(=O)[nH]1)Nc1nc(-c2ccc(Br)cc2)cs1` belongs 1.49%.
With `CC(C)(C)n1nc(Cc2cccc3ccccc23)c(C#N)c1N`, the inhibition is 4.34%.
The result for `CN(C(=O)CSc1nnc(N)s1)c1c(N)n(Cc2ccccc2)c(=O)[nH]c1=O` reads -0.327%; that for `N#Cc1ccc(C2N=C(c3ccccc3)NO2)cc1` (centres undefined), -0.394%.
As for `C=CCN(C(=O)Nc1ccc2oc(C)nc2c1)c1ccccc1`, the inhibition was 1.61%.
For the compound `CCCc1[nH]nc2c1C(C1CC=CCC1)C(C#N)=C(N)O2` (centres undefined), the inhibition is 4.97%.
The result for `CC1(N2CCOCC2)CC2(O)C(=[N+]1[O-])CCc1nonc12` (centres undefined) reads 59.8% (active).
For `COC(=O)C1=C(C(=O)OC)C(c2cc([N+](=O)[O-])ccc2O)c2sc(=O)[nH]c2S1` (centres undefined), the inhibition is -7.2%.
To `COc1ccccc1CC(=O)NCCc1c[nH]c2ccccc12` belongs 3.54%.
Consider `O=C1COc2ccc(S(=O)(=O)Nc3ccc(OC(F)(F)F)cc3)cc2N1`, for which the inhibition is -0.276%.
On to `CCCCCCCCCCOC(=O)Cn1c(COc2ccc(C)cc2)[n+](C)c2ccccc21`, for which the inhibition was 51.7% (active).
In the case of `CCN(CC)c1ccc2oc(=O)c(C)nc2c1`, the inhibition is 30.2% (active).
To `COCC(C)OC(=O)c1c(N)n(CCCN2CCOCC2)c2nc3ccccc3nc12` (centres undefined) belongs -97.2%; to `Cc1ccc(CN2CCN(c3ncccn3)CC2)c(C)c1`, 0.612%; to `O=S(=O)(O)Oc1c[nH]c2ccccc12`, 75% (active).
Consider `O=C(CCl)Nc1cccc(CP(=O)(c2ccccc2)c2ccccc2)c1`, for which the inhibition is 35.8% (active).
On to `CCOC(=O)c1c(C)nc(-c2ccccc2)nc1NC(=O)C(C)C`, for which the inhibition is -0.631%.
As to `Cc1[nH]n(-c2cccc(Cl)c2)c(=O)c1-c1ccc(Cl)cc1`, the inhibition was 8.51%.
The result for `O=c1oc2ccccc2c(NC2CCCCC2)c1NS(=O)(=O)c1ccc(Cl)cc1` reads -0.796%.
To `Nc1[nH]c(=S)nc2nc(-c3ccccc3)c(-c3ccccc3)nc12` belongs -3.24%.
The result for `Cc1ccccc1Cn1c(=O)[nH]c2ccccc21` reads 3.55%; that for `CC1=NNC(=O)C1Cc1c(Cl)cccc1Cl` (centres undefined), 90.8% (active); that for `O=C(Nc1ccc(F)cc1)C(=O)c1cn(CC(=O)N2CCOCC2)c2ccccc12`, -4.57%.
`Cc1ccc(Nc2nc(CSc3nnc(-c4ccncc4)n3-c3ccccc3C)cs2)cc1`: the inhibition was 16.7%.
To `O=C(CCC(=O)N/N=C/c1ccc(Br)o1)N/N=C/c1ccc(Br)o1` belongs -0.217%; to `N#CCc1c(C#N)c(N)nc(N2CCCC2)c1C#N`, 0.638%.
For the compound `O=C(C1CCN(Cc2ccc(Cl)cc2)CC1)N1CCN(Cc2ccc3c(c2)OCO3)CC1`, the inhibition is -0.0543%.
